Measured values reported in PubChem BioAssay (NCI).
Compounds without any hit were thinned out: in the full panel of roughly 83,000, 20% have a hit.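 The test compound was applied at a single concentration to cells in 96-well plates for 48 hours, and percent growth was recorded.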 Values without a mark were called inactive. The source made the active and inactive calls. How the source made its calls: active means growth percent below 10; inactive means the rest.

Columns and labels:
Assay in all cases: NCI-60 one-dose screen, 48 h (100 = growth as untreated, 0 = no growth, -100 = all killed)
Conditions in all cases: 10 µM unless noted
[1] = test system: SR leukemia
[2] = test system: OVCAR-8 ovarian
[3] = test system: OVCAR-5 ovarian
[4] = test system: OVCAR-4 ovarian
[5] = test system: SK-OV-3 ovarian
[6] = test system: IGROV1 ovarian
[7] = test system: OVCAR-3 ovarian
[8] = test system: HS 578T breast
[9] = test system: NCI/ADR-RES ovarian
[10] = test system: T-47D breast
[11] = test system: BT-549 breast
[12] = test system: MDA-MB-435 melanoma
[13] = test system: SW-620 colon
[14] = test system: MCF7 breast
[15] = test system: HCT-116 colon
[16] = test system: HCC-2998 colon
[17] = test system: KM12 colon

| SMILES | growth [1] | growth [2] [%] | growth [3] [%] | growth [4] [%] | growth [5] | growth [6] [%] | growth [7] [%] | growth [8] | growth [9] [%] | growth [10] | growth [11] [%] | growth [12] | growth [13] | growth [14] | growth [15] | growth [16] [%] | growth [17] [%] |
| --- | --- | --- | --- | --- | --- | --- | --- | --- | --- | --- | --- | --- | --- | --- | --- | --- | --- |
| Nc1c(N)c2ccccc2c2ccccc12 | 94.1% | 99.1 | 107 | 96.5 | 102% | 117 | 116 | 104% | 101 | 104% | 112 | 107% | 103% | 98.3% | 114% | 103 | 116 |
| CC(C)(c1ccccc1)c1cc(O)c(C(C)(C)c2ccccc2)cc1O | 18.5% | 45.6 | 78.8 | 30.8 | 43.1% | 42.4 | 38.9 | 47.4% | 43.7 | -0.998% (active) | 20.6 | 35.1% |  | 12.3% | 9.74% (active) | 61 | 19.4 |
| Cc1ccccc1C1CC(=O)c2ccccc2C1C (configuration not stated) | 78.7% | 106 | 97.2 | 101 | 105% | 123 | 116 | 98.9% | 108 | 107% | 131 | 91.3% | 99.2% | 115% | 95.3% | 104 | 107 |
| O=C1c2cccc3cccc(c23)C(=O)N1CCCCCCCCCCN1C(=O)c2cccc3cccc(c23)C1=O | 96.8% | 104 | 106 | 95 | 105% | 110 | 109 | 99.1% | 110 | 97.7% | 114 | 104% | 104% | 86.9% | 117% | 112 | 109 |
| C=CCOC(=O)C1=C(C)NC2=C(C(=O)CCC2)C1c1ccc(F)cc1 (configuration not stated) | 92.2% | 97 | 98 | 98.7 | 86.6% | 99.2 | 109 | 88.4% | 101 | 89.4% | 99.4 | 101% | 94.4% | 95.6% | 92.3% | 104 | 93.8 |
| O=C(Cc1ccc([N+](=O)[O-])cc1)Oc1ccccc1 | 96.7% | 107 | 115 | 111 | 110% | 123 | 119 | 109% | 113 | 109% | 106 | 122% | 114% | 107% | 114% | 106 | 118 |
| CCN(CC)CCCC(C)Nc1c(-c2ccccc2)cnc2cc(Cl)ccc12 (configuration not stated) | 7.58% (active) | 71.3 | 83.4 | 83 | 89.7% | 36.5 | 82.4 | 70.3% | 79.6 | -44.9% (active) | 87.4 | 38.2% | 70.3% | 59.1% | 36.2% | 73.4 | 65.3 |
| Cc1c(C(N)=O)sc2ncn(CC(=O)NN=C3CCCCC3)c(=O)c12 | 82.9% | 110 | 104 | 110 | 110% | 135 | 107 | 108% | 100 | 103% | 99.4 | 99% | 97.4% | 109% | 95.1% | 106 | 115 |
| CNC(=O)OC1C(O[C@H]2C[C@H]3[C@@H]4CC=C5C[C@@H](O)CC[C@]5(C)[C@H]4CC[C@]3(C)[C@H]2[C@H](C)C(=O)CCC(C)C)OCC(O)C1OC1OCC(O)C(O)C1OC(=O)c1ccc(OC)cc1 (some centres not stated) | 1.47% (active) | 35.5 | 38.8 | 55.8 | -20.6% (active) | 28.3 | 62.7 | -5.93% (active) | 82.8 | 10.2% | 18.3 | -25.7% (active) | -37.2% (active) | 3.66% (active) | 8.61% (active) | 67.3 | 36.5 |
